Six sequences from article PMC8384837, “Expanding the binding specificity for RNA recognition by a PUF domain” can be followed below.

The target of the first experiment is PUM1 PUF domain R3-GRS (Homo sapiens, UniProt Q14671 828-1176, C935G;Q939S). The experiment is described as follows: yeast three-hybrid, YBZ-1, SC-Leu-His + 0.5 mM 3-AT, 4 days. The settings on record: tags: N-Gal4 AD-HA kept; label: inside an RPR1-promoter hybrid RNA with tandem MS2 sites; ssRNA. The procedure, abridged:
(§1)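 Pumilio-1 PUF domain libraries, randomized at the three base-contacting residues of each repeat, were co-expressed with matching RNA elements from a centromeric plasmid in strain YBZ-1, which carries a LexA–MS2 coat fusion and a HIS3 reporter. Transformants grew for four days on SC-Leu (input) or on SC-Leu-His + 0.5 mM 3-AT (selection), and the repeat regions were PCR-amplified and Illumina-sequenced. The interaction score is the log change in variant frequency from input to selection. That logarithm is base 2, with a pseudocount of 1 where a variant was absent.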
With “GGCUAGAACUAGUGGAUCCCCCGGCGCCCGGCGGCUCGAGCCCGGGUAAGUGUAAGUAGUCUGCAUGCCGCCGGGCGCCAUGCCUGCAGGUCGACUCUAGAAAACAUG”, the binding signal was 1.73 log2 enrichment (interaction score).
Still for that read-out and setting: next, “GGCUAGAACUAGUGGAUCCCCCGGCGCCCGGCGGCUCGAGCCCGGGUAAGUGUAAUUAGUCUGCAUGCCGCCGGGCGCCAUGCCUGCAGGUCGACUCUAGAAAACAUG”: 1.26 log2 enrichment (interaction score).
On the same count and under the same terms, next, “GGCUAGAACUAGUGGAUCCCCCGGCGCCCGGCGGCUCGAGCCCGGGUAAGUGUAAAUAGUCUGCAUGCCGCCGGGCGCCAUGCCUGCAGGUCGACUCUAGAAAACAUG”: 2.84 log2 enrichment (interaction score).

Another experiment has as its target PUM1 PUF domain R1-RSN (Homo sapiens, UniProt Q14671 828-1176, S863R;R864S;Q867N). The experiment is described as above. The settings on record: tags: N-Gal4 AD-HA kept; label: inside an RPR1-promoter hybrid RNA with tandem MS2 sites; ssRNA. The procedure, abridged:
as §1
With “GGCUAGAACUAGUGGAUCCCCCGGCGCCCGGCGGCUCGAGCCCGGGUAAGUGUAAAUUGUCUGCAUGCCGCCGGGCGCCAUGCCUGCAGGUCGACUCUAGAAAACAUG”, the binding signal was 4.41 log2 enrichment (interaction score).
Same read-out and setting: then “GGCUAGAACUAGUGGAUCCCCCGGCGCCCGGCGGCUCGAGCCCGGGUAAGUGUAAAUCGUCUGCAUGCCGCCGGGCGCCAUGCCUGCAGGUCGACUCUAGAAAACAUG”, with 5.16 log2 enrichment (interaction score); and “GGCUAGAACUAGUGGAUCCCCCGGCGCCCGGCGGCUCGAGCCCGGGUAAGUGUAAAUGGUCUGCAUGCCGCCGGGCGCCAUGCCUGCAGGUCGACUCUAGAAAACAUG”, with 2.27 log2 enrichment (interaction score).
